From PubChem BioAssay (NCATS)
Inconclusive results are not listed. Activity calls are given as the source filed them. The call rests on the fitted dose curve; in most records, active means well fitted inhibition curve with a large enough effect; inconclusive means small, poorly fitted or top-dose-only effect; inactive means no such curve, though single readings can be large or run the other way.

assay: qHTS Screen of the MIPE 4.0 Collection Against Ewings Sarcoma (TC32) (AID 1259256); details: TC32 Ewing sarcoma viability, CellTiter-Glo, 48 h; series mostly up to 45.8 µM; viability (percent of control): at the top concentration; further: nearly all actives have a fitted effect of over 45% in size;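 on viability (percent of control): 100% = DMSO-treated cells and 0% = medium-only wells without cells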
In short: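 After a 4 h attachment period in RPMI/5% FBS, cells were pin-dosed with test compounds; DMSO served as negative and 9.2 uM bortezomib (final) as positive control. Luminescent CellTiter-Glo signal at 48 h defined viability.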
Potency means the concentration at half of the fitted maximal effect.

| Structure (SMILES) | Potency | viability (percent of control) |
| --- | --- | --- |
| COc1ccc(S(=O)(=O)Nc2cc(-c3c(O)ccc4ccccc34)c(O)c3ccccc23)cc1 | 18.7 µM (active) |  |
| CC1=C(C(=O)Nc2cc3cn[nH]c3cc2F)C(c2ccc(Cl)cc2F)N=C(c2ccnc(Cl)c2)N1 (stereo not drawn) | 16.6 µM (active) |  |
| NC(=NCCCCCCN=C(N)N=C(N)Nc1ccc(Cl)cc1)N=C(N)Nc1ccc(Cl)cc1 | 7.43 µM (active) |  |
| C[C@]12CCC(=O)C=C1[C@@H]1CC1[C@H]1[C@H]3[C@@H]4C[C@H]4[C@@]4(CCC(=O)O4)[C@@]3(C)CC[C@H]12 (stereo partly drawn) |  | 98.1% (inactive) |
| Cc1cncc2cccc(S(=O)(=O)N3CCCN(C(=O)CN)C[C@@H]3C)c12 | 1.18 µM (active) |  |
| CC(=CC(=O)Nc1ccccc1C(=O)O)c1ccc2ccccc2c1 | 9.35 µM (active) |  |
| COc1cc([C@@H]2c3cc4c(cc3[C@@H](O[C@@H]3O[C@@H]5CO[C@@H](c6cccs6)O[C@@H]5[C@H](O)[C@@H]3O)[C@H]3COC(=O)[C@H]23)OCO4)cc(OC)c1O |  | 21.7% (inactive) |

assay: NS1 protein of Zika virus - qHTS assay to identify small molecule inhibitors in human HEK 293 cells (AID 1347053); details: HEK293 ZIKV MR766 infection, NS1 TR-FRET, 24 h; series mostly up to 46.1 µM; activity change, negative = inhibition: at the top concentration; further: nearly all actives have a fitted effect of over 55% in size;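 on activity change, negative = inhibition: plate controls were infected untreated cells for no effect and uninfected cells for full effect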
In short: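 HEK 293 cells pretreated with compound for 1 h, then infected with ZIKV MR766 (MOI 0.5) for 24 h at 37 C. NS1 detected by TR-FRET with two anti-NS1 antibodies; normalized to uninfected (0%) and infected (100%) wells.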

| Structure (SMILES) | Potency | activity change, negative = inhibition |
| --- | --- | --- |
| COc1cc(O)c2c(c1)C1OC1C[C@H](O)[C@H](O)C(=O)C=CC[C@H](C)OC2=O (stereo partly drawn) | 11.8 µM (active) |  |
| N=c1ccn2c(n1)O[C@H]1[C@@H](O)[C@@H](CO)O[C@H]12 |  | 2.4% (inactive) |
| NS(=O)(=O)OC[C@@H]1C[C@@H](n2ccc3c(N[C@H]4CCc5ccccc54)ncnc32)C[C@H]1O |  | -8.81% (inactive) |
| Oc1ccc(-c2ccc(-c3cc(Nc4cccc(CNC5CC5)c4)n[nH]3)cc2)c(O)c1 | 1.18 µM (active) |  |
| O=C(Nc1cccc(Nc2ncc(Br)c(NCCc3cnc[nH]3)n2)c1)N1CCCC1 | 10.5 µM (active) |  |
| N#Cc1c(C2CCNCC2)cc(-c2c(O)cccc2OCC2CC2)nc1N |  | 14.2% (inactive) |
| C=CC(=O)N1CCc2ccc(-n3c(=O)ccc4cnc5ccc(-c6cnn(C)c6)cc5c43)cc21 | 2.96 µM (active) |  |
| O=C(Nc1cc2cc[nH]c2cn1)c1ccccc1 |  | 0.542% (inactive) |
| Nc1ccn(C[C@@H](CO)OCP(=O)(O)O)c(=O)n1 |  | 15.9% [at 20.1 µM] (inactive) |
| CC(N[C@H]1CCCC[C@H]1NC(=O)c1ccc(Cl)cc1)c1cccc2ccccc12 (stereo partly drawn) |  | 3.72% (inactive) |
| Cc1[nH]c(C=C2C(=O)Nc3ccccc32)c(C)c1CCC(=O)O |  | 37.4% (inactive) |
| COc1cccc2c1C(=O)c1c(O)c3c(c(O)c1C2=O)C[C@@](O)(C(=O)CO)C[C@H]3O[C@H]1C[C@H](N)[C@H](O)[C@H](C)O1 | 0.332 µM (active) |  |
| C[C@H](NCc1ccc(OCc2cccc(F)c2)cc1)C(N)=O | 23.5 µM (active) |  |
| Cc1cnc(NC(=O)Nc2cc(Br)c(C)cc2OC[C@@H]2CNCCO2)cn1 | 6.62 µM (active) |  |
| CCOc1cc2ncc(C#N)c(Nc3ccc(OCc4ccccn4)c(Cl)c3)c2cc1NC(=O)C=CCN(C)C |  | 6.35% (inactive) |
| CCOC(=O)N1CCN([N+]([O-])=NOc2ccc([N+](=O)[O-])cc2C#N)CC1 | 2.96 µM (active) |  |

| Structure (SMILES) | Potency | activity change, negative = inhibition |
| --- | --- | --- |
| COc1cccc2c1C(=O)c1c(O)c3c(c(O)c1C2=O)C[C@@](O)(C(=O)CO)C[C@@H]3O[C@H]1C[C@H](N)[C@@H](O)[C@H](C)O1 | 0.296 µM (active) |  |
| Oc1cc(-c2nc(-c3ccccc3)[nH]c2-c2ccncc2)ccc1Cl | 37.2 µM (active) |  |
| CN1[C@H]2CC(OC(=O)[C@@H](CO)c3ccccc3)C[C@H]1[C@H]1O[C@H]12 (stereo partly drawn) |  | -8.35% [at 20.1 µM] (inactive) |
| Cc1cc(Nc2ncc3c(n2)N(C)C(=O)N(c2cc(NC(=O)c4cccc(C(F)(F)F)c4)ccc2C)C3)n(C)n1 |  | -8.25% (inactive) |
| C[N+](C)([O-])CCNc1ccc(NCC[N+](C)(C)[O-])c2c1C(=O)c1c(O)ccc(O)c1C2=O |  | 0.59% (inactive) |
| CC(=O)OCC(=O)[C@@]1(O)CC[C@H]2[C@@H]3CCC4=CC(=O)CC[C@]4(C)[C@@H]3C(=O)C[C@@]21C |  | -3.57% (inactive) |
| CCC(C(=O)O)C1CCC(C)C(C(C)C(O)C(C)C(=O)C(CC)C2OC3(C=CC(O)[C@@]4(CC[C@](C)(C5CC[C@@](O)(CC)C(C)O5)O4)O3)C(C)CC2C)O1 (stereo partly drawn) | 1.66 µM (active) |  |
| CO[C@@H]1[C@@H](O)[C@H](O)[C@@H](n2c3c(Cl)cccc3c3c4c(c5c6cccc(Cl)c6[nH]c5c32)C(=O)NC4=O)O[C@@H]1CO | 0.118 µM (active) |  |
| COc1ccc(S(=O)(=O)Nc2cc(-c3c(O)ccc4ccccc34)c(O)c3ccccc23)cc1 |  | 2.42% (inactive) |
| CC1=C(C(=O)Nc2cc3cn[nH]c3cc2F)C(c2ccc(Cl)cc2F)N=C(c2ccnc(Cl)c2)N1 (stereo not drawn) |  | -13.7% (inactive) |
| NC(=NCCCCCCN=C(N)N=C(N)Nc1ccc(Cl)cc1)N=C(N)Nc1ccc(Cl)cc1 |  | -22.9% (inactive) |
| C[C@]12CCC(=O)C=C1[C@@H]1CC1[C@H]1[C@H]3[C@@H]4C[C@H]4[C@@]4(CCC(=O)O4)[C@@]3(C)CC[C@H]12 (stereo partly drawn) |  | -4.63% (inactive) |
| Cc1cncc2cccc(S(=O)(=O)N3CCCN(C(=O)CN)C[C@@H]3C)c12 |  | 8.68% (inactive) |
| CC(=CC(=O)Nc1ccccc1C(=O)O)c1ccc2ccccc2c1 | 14.8 µM (active) |  |
| COc1cc([C@@H]2c3cc4c(cc3[C@@H](O[C@@H]3O[C@@H]5CO[C@@H](c6cccs6)O[C@@H]5[C@H](O)[C@@H]3O)[C@H]3COC(=O)[C@H]23)OCO4)cc(OC)c1O | 0.296 µM (active) |  |
